# Compound activity deposited in PubChem BioAssay by National Center for Advancing Translational Sciences (NCATS).
# Compounds with a hit are over-represented: about 6.5% of the library has one in this group of screens.
# VACV mCherry inh – vaccinia inhibition (mCherry reporter) | Vaccinia virus mCherry reporter infection, fluorescence | Potency, µM (series often up to 36.5 µM), without a hit: at the top dose activity change, negative = inhibition, actives largely listed as inhibitors | 310,000 compounds, 0.63% hits; calls by dose curve; tested in A549 cells; further: potency means the concentration at half of the fitted maximal effect; nearly all actives have a fitted effect of over 35% in size
# Vaccinia Venus – inhibitors of vaccinia virus (Venus reporter); Vaccinia virus Venus reporter expression, fluorescence; Potency, µM (doses to about 36.5 µM), for inactives: top-dose activity change, negative = inhibition, hits mostly inhibitors; 330,000 compounds, 0.46% hits; AID 720580; calls by dose curve; tested in A549 cells; further: potency means the concentration at half of the fitted maximal effect; nearly all actives have a fitted effect of over 30% in size
# HCMV antiviral – inhibitors of human cytomegalovirus. HFF cells, HCMV-luciferase reporter, 72 h; active compounds read low. activity change, negative = inhibition, % at 57.5 µM. 410,000 compounds, 4.5% hits. AID 1259415; in the data active means activity change below about -60%; inconclusive means no clear call, values can overlap the other calls; inactive means above about -39%
#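 Compounds were evaluated in HFFs infected with an HCMV luciferase reporter virus (MOI 1 PFU/cell). Luciferase in lysates collected 72 h post infection served as the replication measure.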
# MARV entry inh – inhibitors of Marburg virus binding or cell entry. 300,000 compounds, 1.8% hits. AID 540276. Marburg virus pseudotyped entry inhibition, cell reporter. Potency, µM (highest dose often 37.8 µM), without a hit: at the top dose activity change, negative = inhibition, hits mostly inhibitors; calls by dose curve; tested in HEK293 cells; further: potency means the concentration at half of the fitted maximal effect
# FMDV inh – blocks foot and mouth disease virus. FMDV antiviral cell-based qHTS. Potency, µM (series often up to 57.9 µM), for inactives: top-dose activity change, negative = inhibition, usual class: inhibitors. 410,000 compounds, 1.2% hits. AID 1159524; calls by dose curve; tested in HEK293T cells; further: read-out not given here; potency means the concentration at half of the fitted maximal effect; nearly all actives have a fitted effect of over 45% in size
# LASV entry inh – inhibitors of Lassa virus binding or cell entry; 300,000 compounds, 1.2% hits; Lassa virus pseudotype entry inhibition, cell reporter; Potency, µM (doses to about 37.9 µM), inactives show at the top dose activity change, negative = inhibition, actives largely listed as inhibitors; calls by dose curve; tested in HEK293 cells; further: potency means the concentration at half of the fitted maximal effect; nearly all actives have a fitted effect of over 50% in size
# The depositor's hits bear a star; i = inactive; ? = inconclusive; / = not tested or not shown; [ ] = remark or other dose. On the % scale 0 is the no-effect control and ±100 the full control effect.
SMILES,VACV mCherry inh,Vaccinia Venus,HCMV antiviral,MARV entry inh,FMDV inh,LASV entry inh
COc1ccccc1NC(=O)c1nc(SCc2ccccc2F)ncc1Cl,18.2%,-17.2%,/,/,/,/
NC(=S)N=Nc1c(O)n(Cc2ccc(F)cc2)c2ccccc12,/,/,-30.5,/,?,/
COc1cc2c(cc1OC)C(C1c3cc4c(cc3CCN1C)OCO4)OC2=O (stereo not given),/,/,0.6,/,-2.0%,/
CCCn1c(-c2cccc(F)c2)nc2c1c(=O)[nH]c(=O)n2Cc1ccccc1,i,-7.0%,-12.8,-22.7%[46.1 µM],-18.5%,?
Cc1ccc(C)c(C(=O)C[n+]2cccc(Br)c2)c1,-18.5%,-8.9%,/,/,/,/
CC(Cc1cccs1)NC(=S)Nc1ccc(Cl)cc1 (stereo not given),-18.8%,-19.2%,-92.2*,?,21.1%,-3.6%
Nc1nc2c(nc(Sc3ccc(Cl)cc3)n2C2OC(CO)C(O)C2O)c(=O)[nH]1 (stereo not given),-7.3%,3.8%,/,/,-13.2%,/
O=C1CSC2(C(=O)N(Cc3ccccc3F)c3ccccc32)N1c1ccc(F)cc1 (stereo not given),-14.2%,-0.6%,-14.9,/,?,-8.1%[46.1 µM]
O=C(NC1CCCc2c1cnn2-c1ccccc1F)c1ccccn1 (stereo not given),/,/,-97.8*,/,-20.8%,/
COc1cccc(CNC(=O)Cn2c(=O)c3cccn3c3ccccc32)c1,/,/,-65.7*,/,-11.2%,/
Cc1ccc(N2C(=O)CSC23C(=O)N(CC(=O)Nc2ccc(C(C)C)cc2)c2ccccc23)cc1C (stereo not given),-13.6%,-24.3%,24.8,/,-23.4%,-14.8%[46.1 µM]
CCOC(=O)N1CCN(C(=O)c2ccc(Cn3c(=S)[nH]c4ccc(Br)cc4c3=O)cc2)CC1,i,-21.4%,-94.9*,?,?,3.98µM*
COc1ccc(CCNC(=O)c2cc3c(=O)n4cccc(C)c4nc3n2C)cc1,-7.4%,-10.2%,-30.3,/,-1.7%,5.7%[46.1 µM]
Cc1ccc2oc(-c3ccc(Cl)cc3)c(O)c(=O)c2c1,-12.3%,-12.7%,-77.4*,?,29.4%,1.5%[46.1 µM]
CC(C)C(=O)NC(Nc1cccc2cccnc12)C(Cl)(Cl)Cl (stereo not given),-24.7%,-13.7%,-33.0,-23.9%,?,11.2%
Cc1ccc(CN2CCC(c3cc(-c4cccs4)n[nH]3)CC2)cc1,-27.0%,-18.5%,-31.4,-28.7%[46.1 µM],-18.6%,?
CON(c1nc(Cl)nc(N(C)C)n1)S(=O)(=O)c1ccccc1Cl,/,?,49.9,-1.0%,?,12.6µM*
Cc1ccc(S(=O)(=O)c2cn(Cc3cccc(F)c3)c3cc(N4CCCC4)c(F)cc3c2=O)cc1,-11.8%,0.4%,7.0,/,0.9%,-0.9%[46.1 µM]
O=C1Nc2ccc(Br)cc2/C1=C/C(=O)c1ccccc1,-15.0%,-21.7%,?,?,?,?
O=C1CCCC2=C1C1c3ccccc3C(=O)N1c1ccc(C(=O)c3ccccc3)cc1N2 (stereo not given),-10.8%[1.46 µM],-18.9%,-76.1*,?,-25.3%,?
Cc1cc(C)c(N=C2CCCN2Cc2ccccc2)c(C#N)c1,/,?,-16.3,-7.6%,1.5%,1.7%
c1ccc(CCSc2ncnc3nc[nH]c23)cc1,-0.2%,-25.1%,?,?,23.8%,-25.6%
O=[N+]([O-])c1ccc(OC/C=C2\Oc3ccc([N+](=O)[O-])cc3C2N2CCOCC2)cc1 (stereo not given),/,-10.3%,0.3,?,?,?
Cc1oncc1C(=O)Nc1ccc(C(F)(F)F)cc1,-15.5%,-9.4%,-69.2*,7.08µM*,27.7%,?
O=C(N/N=C/c1ccccc1)c1cccc2ccccc12,-24.9%,-7.7%,-20.1,1.7%[46.1 µM],38.4%,-6.4%[46.1 µM]
SMILES,VACV mCherry inh,Vaccinia Venus,HCMV antiviral,MARV entry inh,FMDV inh,LASV entry inh
COc1ccc(OC)c2sc(N3CCN(C(=O)c4ccc([N+](=O)[O-])s4)CC3)nc12,i,-5.1%,-12.0,-7.3%,-21.6%,-15.0%
COCCn1c(-c2cccc([N+](=O)[O-])c2)nc2c1c(=O)[nH]c(=O)n2Cc1ccccc1,-8.5%,-5.4%,-87.3*,?,-13.7%,?
COC(=O)c1sc(N)c(C(=O)OC)c1Cn1ncc(Cl)c(Cl)c1=O,?,-8.8%,45.5,?,?,?
CC(N)C(=O)NC1C2C(=C(O)CC(O)C2O)C(=O)OC1(C)C(Cl)Cl (stereo not given),?,1µM*,-75.8*,0.316µM*,?,0.501µM*
COc1ccc2c3c(n(C)c2c1)[C@@H](CO)N(C(=O)Cc1ccccn1)CC31CCN(C)CC1,/,/,0.0,/,/,/
c1cnc2ccc(-c3ccc4ncccc4c3)cc2c1,-20.0%,-26.2%,13.4,?,-25.0%,4.47µM*
Cc1ccccc1NC(=S)NNc1ncc(C(F)(F)F)cc1Cl,-6.7%,-17.6%,1.5,?,-26.3%,-39.0%
Cn1c(=O)c2c(nc(NCc3ccccc3)n2Cc2ccc(Cl)c(Cl)c2)n(C)c1=O,?,?,-75.5*,?,?,?
Cc1ccc(CNC(=O)C(NS(=O)(=O)c2ccc3nc(C)sc3c2)C(C)C)cc1 (stereo not given),11.3%,-9.5%,36.4,/,5.2%,/
O=c1[nH]c2ccccc2n1C1CCN(C(CCc2ccccc2)c2nnnn2Cc2ccccc2)CC1 (stereo not given),?,11.2µM*,-103.0*,/,35.5µM*,/
COc1ccc(OC)c(NC(=O)NNS(=O)(=O)c2ccc(C)cc2C)c1,-17.5%,-12.0%,-62.0*,-7.7%,-10.8%,0.0%
CCOc1cc(/C=N/NC(=O)Cc2ccc(C(F)(F)F)cc2[N+](=O)[O-])ccc1O,i,-10.4%,-60.7*,1.7%,-10.7%,-2.4%
CCOc1ccccc1N(CC)C(=O)c1noc2c1COc1ccc(C)cc1-2,-17.5%,-5.9%,-3.8,/,-9.2%,-1.1%[46.1 µM]
COC(=O)c1ccc(/C=N/Nc2nc(-c3ccc(C)cc3)cs2)cc1,12.6µM*,?,/,?,-0.9%,5.6%
c1ccc2c(CSc3ncnc4nc[nH]c34)cccc2c1,i,-6.7%,-69.5*,-11.7%[46.1 µM],?,?
Cc1ccccc1C(=O)N1CCc2cc(-c3csc(NC(=O)CN4CCCC4)n3)ccc21,i,-12.5%,-78.8*,?,-22.2%,?
COc1ccccc1CN1CC(C(=O)NCC2(O)CCCCC2)CCC1=O (stereo not given),i,-3.1%,-64.3*,/,-8.2%,/
O=C(CCN1CCCCCC1)Nc1cccc(Cl)c1,-7.7%,-11.4%,-60.5*,-24.3%,2.9%,-16.3%
O=[N+]([O-])c1cc(CN2CCN(c3cccc(C(F)(F)F)c3)CC2)c2cccnc2c1O,-20.0%,-22.9%,-76.3*,?,-14.8%,?
O=c1[nH]c2ccccc2n1C1CCN(C(c2nnnn2Cc2ccccc2)C2CC2)CC1 (stereo not given),-4.4%,-7.7%,?,/,-27.8%,/
C#CCN(C1CCCC1)S(=O)(=O)C=C,?,-70.1%,/,/,/,/
C/C(=N\NC(=O)c1ccccc1F)c1ccc2c(c1)Nc1ccccc1S2,?,?,-69.2*,?,?,?
CCCCOC(=O)c1cccc(NC(=O)/C=C/c2ccccc2Cl)c1,-20.7%,-22.2%,-95.3*,/,?,-27.7%[46.1 µM]
CN(Cc1ccccc1)c1nc2c(c(=O)n(C)c(=O)n2C)n1CCCc1ccccc1,-14.6%,-16.9%,?,?,?,12.6µM*
